The record followed here is PubChem BioAssay AID1578 (Sanford-Burnham Center for Chemical Genomics, 2009).

About 3,000 (1%) of roughly 290,000 compounds were called active. No stated cut-off is given here; in the data, active means inhibition mostly above about 36% (no sharp cut-off); inactive means mostly below about 34%. Many of the other results were omitted from the sample, so actives are more common in it than they were.

The experiment is described as follows: inhibition of NOD1-driven NF-kB reporter – cell-based, luminescence, uHTS, primary screen (AID 1578).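 Further: HEK-293T reporter cells stimulated with the NOD1 agonist gamma-tri-DAP.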 Particulars: NOD1-driven NF-kB luciferase reporter cells, at 4 µM, stronger effect = higher value. In general terms: In a reporter assay the amount or activity of a reporter protein is the signal.
Take `O=C(Nc1cccnc1)OC1CCCC1`: the inhibition is -40.3% (inactive). `COc1ccc(C(=O)NC(=S)Nc2ccc(CN3CCOCC3)cc2)cc1`: the inhibition was -0.3% (inactive). With `NNC(=O)c1csc(COc2cc(Cl)cc(Cl)c2)n1`, the inhibition was -9.6% (inactive). As for `Cc1nc(SCn2nnc3ccccc3c2=O)nc(C)c1C`, the figure is -13.8% (inactive); as for `CCC(=O)NNC(=O)CCC(=O)Nc1ccc(C)cc1C`, -21.4% (inactive). As for `Cn1ncc2c(Nc3ccc(Cl)c(Cl)c3)ncnc21`, the figure is -5.2% (inactive). The value for `COc1ccccc1-n1nnnc1S(=O)(=O)Cc1ccc(Cl)cc1` was 102% (inactive); that for `Cc1ccc(NC(=O)C2CCN(S(=O)(=O)c3ccc4c(c3)NC(=O)C(C)S4)CC2)cc1C` (stereo not drawn) was 6.5% (inactive); that for `C=CCN=C(NC#N)SCC(=O)NC(C)(C)C` was 1.5% (inactive). For `CCCCC(=O)OCC(=O)c1ccc(OCC)cc1`, the inhibition was 31.2% (active). The value for `COc1ccccc1/C=C(/C(=O)OCC(N)=O)c1ccccc1` was 0.8% (inactive); that for `Cc1ccc(-c2cc(C(F)(F)F)c(C#N)c(=O)[nH]2)cc1` was 1.8% (inactive); that for `Cc1sc2ncnc(NCC3COc4ccccc4O3)c2c1C` (stereo not drawn) was 44.6% (inactive).

On to `O=C(CCN1C(=O)C2CC=C(Cl)CC2C1=O)NC1CCCCC1` (stereo not drawn), for which the inhibition is -1.2% (inactive). Regarding `Cc1cccc(N/C(=N/S(=O)(=O)c2ccccc2)c2ccccc2)n1`, the inhibition was -38% (inactive).

`COc1ccc(-c2[nH]ncc2CN2CCC(C(=O)N3CCOCC3)CC2)c(F)c1`: the inhibition is -28.9% (inactive). As for `CCC(C)NC(=O)C(Cc1ccccc1)n1cccc1` (stereo not drawn), the figure is -8% (inactive); as for `CCC(=O)NC(c1cccs1)c1cc(Cl)c2cccnc2c1O` (stereo not drawn), 32.2% (inactive); as for `O=c1[nH]nc(SCCS(=O)(=O)c2ccc(F)cc2)n1-c1ccccc1`, -11.2% (inactive). The value for `O=C(O)c1ccc(N/N=C/c2cccc(F)c2)cc1` was -22.9% (inactive). The value for `COc1cc(CNC2CCCCCCC2)ccc1OCC(N)=O` was -34.5% (inactive). For `CCOC(=O)C1=C(C(F)(F)F)Nc2ncnn2C1c1cc(OC)ccc1OC` (stereo not drawn), the inhibition is 10.8% (inactive).

On to `Cc1cc(-c2ccc([N+](=O)[O-])cc2)nc2ccccc12`, for which the inhibition is -26.6% (inactive). Regarding `CS(=O)(=O)c1ccc(Cl)c(NC(=O)CCl)c1`, the inhibition is 43.3% (active). As for `CCOc1ccccc1N(C)S(=O)(=O)c1ccc2c(c1)N(C(C)=O)CCO2`, the inhibition is 5.2% (inactive). As for `O=C(CCCn1c(=S)[nH]c2cc3c(cc2c1=O)OCO3)N1CCN(c2ccccc2)CC1`, the figure is -1% (inactive); as for `O=C(NCc1ccncc1)c1ccc(Oc2ccccc2)cc1`, 18.9% (inactive); as for `COC(=O)C(C)n1cnc2c(nnn2-c2ccccc2)c1=O` (stereo not drawn), -9.8% (inactive). For `CNC(=O)/C=C1\NC(C)(C)Cc2c1ccc1ccccc21`, the inhibition was 14.5% (inactive).

As for `Cc1nn(C)cc1CN(C)Cc1c(C(=O)N(C)Cc2ccccc2)nc2ccccn12`, the inhibition was -20.3% (inactive). As to `CNC(=O)c1ccccc1S(=O)c1ccccc1COC(C)=O` (stereo not drawn), the inhibition was -5.2% (inactive). As for `O=C(Nc1cccc(NC(=O)c2cccs2)c1)c1ccc([N+](=O)[O-])o1`, the figure is 36.9% (active). The value for `CN(Cc1ccon1)Cc1cn(C)nc1-c1ccc2c(c1)OCCO2` was -26.3% (inactive); that for `Cc1ccc(NC(=O)CN(C)C(=O)Cc2c(Cl)cccc2Cl)cc1` was -9.1% (inactive). `CCOC(=O)N1CCN(S(=O)(=O)N2CCCC(C(=O)NCc3ccc(F)cc3)C2)CC1` (stereo not drawn): the inhibition is 3.3% (inactive). The value for `COc1ccc(C(C)C)cc1S(=O)(=O)N1CCC(C(=O)NCc2cccnc2)CC1` was -9.3% (inactive). As for `Cc1cc(C)cc(NC(=O)C2C3C=CC(O3)C2C(=O)O)c1` (stereo not drawn), the figure is -15.9% (inactive). With `NNC(=O)c1cccc(COc2ccc3c(c2)CCC3)c1`, the inhibition is 62.3% (inactive). The value for `CCOC(=O)c1ccc(NC(=O)CN2CCc3ccccc3C2)cc1` was -2.1% (inactive); that for `O=[N+]([O-])c1ccc(Nc2ccc(F)cc2)cc1` was -11.9% (inactive); that for `COc1ccccc1-n1cc(-c2ccc(Br)cc2)[nH]c1=S` was -0.3% (inactive).

As to `CCn1cc(C(=O)NCC(OC)OC)c(=O)c2cc(S(=O)(=O)N(C)C3CCCCC3)ccc21`, the inhibition is 59% (active). As for `COc1ccc(CNc2cccc3[nH]c(C(F)(F)F)nc23)cc1`, the figure is 6% (inactive); as for `CCCCCCc1cc2cc(C(N)=O)c(=N)oc2cc1O`, 12.9% (inactive); as for `CCSc1nnc(NC(=O)c2cccnc2)s1`, -21.5% (inactive). In the case of `Cc1cc(=O)[nH]c(SC(C)C(=O)Nc2cccc3ccccc23)n1` (stereo not drawn), the inhibition was -23.2% (inactive).

Take `Cc1cccc(CC(=O)OCn2nnc3ccccc3c2=O)c1`: the inhibition is -15.8% (inactive).

For `C/C(=N\Nc1ccc(S(=O)(=O)Nc2ccccc2)cc1[N+](=O)[O-])c1ccncc1`, the inhibition is 34.7% (inactive). As for `CCN(CC)S(=O)(=O)c1cc(NC(=O)COC(=O)c2ccc(NC(=O)CC#N)cc2)ccc1C`, the inhibition was -16.4% (inactive).

Take `COCC1CCN(Cc2cn[nH]c2-c2cc3ccccc3o2)C1` (stereo not drawn): the inhibition was -18.7% (inactive). As for `CN1/C(=C\C(=O)C[n+]2cccc(Br)c2)C(C)(C)c2ccccc21`, the inhibition is 30.4% (inactive). Regarding `O=[N+]([O-])C(=c1ccc2c(c1)N1C3=C(CCCC3)CC3CCCCC31N=2)[N+](=O)[O-]` (stereo not drawn), the inhibition is 0.7% (inactive). For `O=C(O)c1ccc(Nc2nc3ccccc3nc2NS(=O)(=O)c2cccs2)cc1`, the inhibition was -3.1% (inactive).

Take `O=c1cc(COc2ccc(Cl)c(Cl)c2)nc2sccn12`: the inhibition was -5.4% (inactive). As for `O=C1C2C3C=CC(C3)C2C(=O)N1c1ccncc1` (stereo not drawn), the figure is 29.4% (inactive); as for `O=C(NCCCn1ccnc1)c1ccc(Cl)c(Cl)c1`, 3.9% (inactive); as for `COc1ccc(/C=N/Nc2nc(C(=O)O)cs2)cc1`, -35.9% (inactive). As for `CC(=O)c1cccc(NC(=O)Cn2c(=O)oc3cc(S(=O)(=O)N4CCCC4)ccc32)c1`, the figure is -4.9% (inactive); as for `Cc1ccc2nc(NCC(=O)NN)nc(-c3ccccc3)c2c1`, -11.2% (inactive); as for `O=C(CCc1[nH]c2ccccc2c1Sc1ccccc1)NCCO`, 91.3% (active). The value for `CCC(=O)Nc1nc2ccccc2n1Cc1ccc(C)cc1` was 31.5% (inactive).

Turning to `Cc1cccc(NC(=O)c2ccc(C(=O)Nc3cccc(C)c3)nc2)c1`, the inhibition is 62.8% (active). As for `CC(C)Oc1ccc(C(CC(=O)O)NC(=O)C2CCCCC2)cc1` (stereo not drawn), the figure is -11.6% (inactive). The value for `COc1ccc(-n2ncc3c(N4CCC(C(N)=O)CC4)ncnc32)cc1` was -30% (inactive).

Turning to `O=C(NC(=S)N(CCc1ccccc1)CCc1ccccc1)c1ccco1`, the inhibition was 97.6% (active). For the compound `Cc1ccc(S(=O)(=O)n2cc(-c3ccccc3)c(N)n2)cc1`, the inhibition is -4.9% (inactive). As for `Cc1ccc2sc(N(CCN(C)C)C(=O)c3ccc(S(=O)(=O)N4CC(C)OC(C)C4)cc3)nc2c1C` (stereo not drawn), the figure is -6.4% (inactive); as for `Oc1ccc(Nc2ncnc3scc(-c4ccccc4)c23)cc1`, 83.6% (active). The value for `Cc1[nH][nH]c(=O)c1C(c1c(C)[nH][nH]c1=O)c1cn(Cc2ccccc2Cl)c2ccccc12` was 83.9% (active). As for `CC1CCCN(S(=O)(=O)c2ccc(NC(=O)Cn3nnc(-c4ccccc4F)n3)cc2)C1` (stereo not drawn), the figure is -31.2% (inactive). For the compound `Nc1c(-c2ccccc2)c(CSc2nc3ccccc3[nH]2)nn1-c1cccc(C(=O)O)c1`, the inhibition is -21.3% (inactive).

`CCN1CCN(Cc2ccc(NC(=O)c3ccc(C)c(NC(=O)c4cc(-c5ccc(Br)cc5)n[nH]4)c3)cc2C(F)(F)F)CC1`: the inhibition is -4.1% (inactive). `COc1cc(O)cc(O)c1C(=O)/C=C/c1ccccc1`: the inhibition was 49.8% (active).

Turning to `CCOC(=O)c1[nH]ncc1CN1CCCC(C(=O)c2ccc(C(C)(C)C)cc2)C1` (stereo not drawn), the inhibition is -29.3% (inactive).

Take `Cc1cc(NC(=O)CSc2nc3ccccc3c(=O)n2Cc2ccccc2)no1`: the inhibition was 5% (inactive). In the case of `Cc1cc(NS(=O)(=O)c2ccc(NC(=O)C(C)Oc3ccc(Cl)cc3)cc2)no1` (stereo not drawn), the inhibition is 6.9% (inactive). As for `CCC(=O)Nc1cc2nn(-c3ccc(C)cc3)nc2cc1C`, the figure is 58.2% (active); as for `CC(C)N1C/C(=C/c2ccsc2)C(=O)/C(=C/c2ccsc2)C1`, 80.5% (active). As for `COc1ccc(C(=O)NNC(=O)Nc2ccc(Cl)cc2)cc1`, the figure is 91.6% (active). The value for `Cc1cc(O)c(C(=O)/C=C/c2ccc(Cl)cc2)c(=O)o1` was 46.1% (active); that for `COc1ccc(OC/C(O)=C(\C#N)c2nc3ccccc3[nH]2)cc1` was -23.4% (inactive). For `O=C(O)Cc1ccc(NC(=O)Cc2ccc3ccccc3c2)cc1`, the inhibition was -30.6% (inactive). As for `O=C(O)c1cccc(COc2ccccc2Cl)c1`, the figure is 97.2% (inactive); as for `COc1ccccc1NC(=O)CS(=O)(=O)c1cn(CC(=O)N(C(C)C)C(C)C)c2ccccc12`, -1.2% (inactive). The value for `O=C(CSc1nnc(Cn2nnc3ccccc32)o1)N(Cc1ccc(Cl)cc1)c1ccccc1` was 48.7% (active). Regarding `COc1cc(C(=O)Nc2scc(-c3ccc(C)cc3)c2C(=O)O)cc(OC)c1OC`, the inhibition was 12.7% (inactive). With `Cc1ccc(S(=O)(=O)Nc2ccccc2C(N)=O)cc1`, the inhibition was -11.8% (inactive). The value for `Cc1ccc(-c2noc(C3CCCCC3)n2)cc1` was -58.2% (inactive); that for `COc1ccc(/C=C/C(=O)C(C(N)=O)=C2SCCS2)cc1` was -16.2% (inactive); that for `Cc1occc1C(=O)Nc1ccc2ccccc2c1` was -121% (inactive). As for `CCN(CC(=O)NCc1ccc(Cl)cc1)C(=O)/C=C/c1cccs1`, the figure is -23.9% (inactive); as for `CCOC(=O)c1c(CSc2ccc(C)cc2)n(C)c2cc(Br)c(O)c(CN(C)C)c12`, -29.9% (inactive); as for `Cc1cc(=O)oc2c(C)c(OCC(=O)N3CC[C@@]4(O)CCCC[C@H]4C3)ccc12`, -30.1% (inactive). The value for `CSc1ccc(CN2CCC(Cc3ccccc3)CC2)cc1` was 80.3% (active); that for `CCc1nnc(NS(=O)(=O)c2ccc(NC(=S)NC(=O)c3ccc(OC)c(OC)c3)cc2)s1` was -10.1% (inactive); that for `O=C(NC1CCCC1)c1cc(COc2ccc3ncccc3c2)on1` was 26.8% (inactive). Regarding `COc1ccc(C(=O)Nc2cc(-c3nn4c(C)nnc4s3)ccc2C)cc1`, the inhibition was -18.2% (inactive). The value for `COC(=O)c1cccc(Cn2cc([N+](=O)[O-])cn2)c1` was -7.1% (inactive); that for `CN1C=C/C(=C\c2cc[n+](C)c3ccccc23)c2ccccc21` was 20.8% (inactive). The value for `CCOc1ccc(NC(=O)C2CCCN(S(=O)(=O)c3ccc4c(c3)CC(C)N4C(C)=O)C2)cc1` (stereo not drawn) was -4% (inactive); that for `COc1ccc(OC)c(S(=O)(=O)Nc2ccc(OCC(=O)O)cc2)c1` was 2.7% (inactive). As for `NS(=O)(=O)c1ccc(CCNC(=O)c2cc(-c3cc(Cl)ccc3O)n[nH]2)cc1`, the figure is -5.8% (inactive); as for `COc1ccc(-n2c(Cc3cccn3C)nnc2SCC(=O)Nc2ccc(Cl)cc2)cc1`, 39.9% (inactive).

The inhibition is the relative decrease from the control value, in per cent.
